Reference: PubChem BioAssay AID1159580 (chemical genetic matrix, 2015)
Hit rate of the full screen: of about 5,500 compounds, about 2,000 (36%) were called active. Roughly 18% stayed inconclusive and do not appear here. Cut-off read from the data, not from the text of the source: active = normalized growth mostly below about 0.91 (no sharp cut-off); inconclusive = no clear call, values can overlap the other calls; inactive = mostly above about 0.92. The list shows a part of the results.

Experiment: chemical genetic growth profiling, strain panel (AID 1159580);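 note: tested at 20 µM; growth read once vehicle control cultures reached saturation at 30 °C; 1 = growth at the plate median or of vehicle wells; lower values mean less growth of the strain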
Details: S. cerevisiae deletion strains, growth OD
[1] = locus YAR019C, strain CDC15, stronger effect = lower value
[2] = locus YBL105C, strain PKC1, stronger effect = lower value
[3] = locus YBR135W, strain CKS1, stronger effect = lower value
[4] = locus YBR136W, strain MEC1, stronger effect = lower value
[5] = locus YBR160W, strain CDC28, stronger effect = lower value
[6] = locus YDL017W, strain CDC7, stronger effect = lower value
[7] = locus YDL028C, strain MPS1, stronger effect = lower value
[8] = locus YDL101C, strain DUN1, stronger effect = lower value
[9] = locus YDL108W, strain KIN28, stronger effect = lower value
[10] = locus YDL132W, strain cdc53, stronger effect = lower value
[11] = locus YDL214C, strain PRR2, stronger effect = lower value
[12] = locus YDR052C, strain DBF4, stronger effect = lower value
[13] = locus YDR054C, strain cdc34, stronger effect = lower value
[14] = locus YDR226W, strain ADK1, stronger effect = lower value
[15] = locus YDR477W, strain SNF1, stronger effect = lower value
[16] = locus YER123W, strain YCK3, stronger effect = lower value
[17] = locus YER133W, strain GLC7, stronger effect = lower value
[18] = locus YFL009W, strain cdc4, stronger effect = lower value
[19] = locus YFL029C, strain CAK1, stronger effect = lower value
[20] = locus YFR003C, strain YPI1, stronger effect = lower value
[21] = locus YFR019W, strain FAB1, stronger effect = lower value
[22] = locus YFR028C, strain CDC14, stronger effect = lower value
[23] = locus YGR040W, strain KSS1, stronger effect = lower value
[24] = locus YGR052W, strain FMP48, stronger effect = lower value
[25] = locus YGR092W, strain DBF2, stronger effect = lower value
[26] = locus YHR030C, strain SLT2, stronger effect = lower value
[27] = locus YHR079C, strain IRE1, stronger effect = lower value
[28] = locus YHR082C, strain KSP1, stronger effect = lower value
[29] = locus YHR205W, strain SCH9, stronger effect = lower value
[30] = locus YIL147C, strain SLN1, stronger effect = lower value
[31] = locus YJL095W, strain BCK1, stronger effect = lower value
[32] = locus YJL128C, strain PBS2, stronger effect = lower value
[33] = locus YJL157C, strain FAR1, stronger effect = lower value
[34] = locus YJR016C, strain ILV3, stronger effect = lower value
[35] = locus YJR066W, strain TOR1 (second series), stronger effect = lower value
[36] = locus YJR066W, strain TOR1, stronger effect = lower value
[37] = locus YKL048C, strain ELM1, stronger effect = lower value
[38] = locus YKL067W, strain YNK1, stronger effect = lower value
[39] = locus YKL101W, strain HSL1, stronger effect = lower value
[40] = locus YKL193C, strain SDS22, stronger effect = lower value
[41] = locus YKL203C, strain TOR2, stronger effect = lower value
[42] = locus YLR113W, strain HOG1, stronger effect = lower value
[43] = locus YLR133W, strain CKI1, stronger effect = lower value
[44] = locus YLR403W, strain SFP1, stronger effect = lower value
[45] = locus YML070W, strain DAK1, stronger effect = lower value
[46] = locus YMR001C, strain CDC5, stronger effect = lower value
[47] = locus YMR205C, strain PFK2 (second series), stronger effect = lower value
[48] = locus YMR277W, strain FCP1, stronger effect = lower value
[49] = locus YNL006W, strain LST8, stronger effect = lower value
[50] = locus YNL020C, strain ARK1, stronger effect = lower value
[51] = locus YNL161W, strain CBK1, stronger effect = lower value
[52] = locus YNL183C, strain NPR1, stronger effect = lower value
[53] = locus YNL207W, strain RIO2, stronger effect = lower value
[54] = locus YNL222W, strain SSU72, stronger effect = lower value
[55] = locus YNL307C, strain MCK1 (second series), stronger effect = lower value
[56] = locus YOL078W, strain AVO1, stronger effect = lower value
[57] = locus YOL136C, strain PFK27, stronger effect = lower value
[58] = locus YOR061W, strain CKA2, stronger effect = lower value
[59] = locus YOR119C, strain RIO1, stronger effect = lower value
[60] = locus YOR231W, strain MKK1, stronger effect = lower value
[61] = locus YOR329C, strain SCD5, stronger effect = lower value
[62] = locus YPL031C, strain PHO85, stronger effect = lower value
[63] = locus YPL153C, strain RAD53, stronger effect = lower value
[64] = locus YPL204W, strain HRR25, stronger effect = lower value
[65] = locus YPL209C, strain IPL1, stronger effect = lower value
[66] = locus YPL256C, strain CLN2, stronger effect = lower value
[67] = locus YPR025C, strain CCL1, stronger effect = lower value
[68] = locus YPR106W, strain ISR1, stronger effect = lower value
[69] = locus YPR111W, strain DBF20, stronger effect = lower value
[70] = strain NNK1, stronger effect = lower value
[71] = strain TSCII, stronger effect = lower value

Measured: normalized growth

Oc1c(Cl)cc(Cl)cc1/C=N\NC(=S)Nc1cc(C(F)(F)F)cc(C(F)(F)F)c1
inactive: [8] 0.922 | [32] 0.905 | [68] 0.922 | [69] 0.905
active: [1] 0.815 | [2] 0.899 | [3] 0.884 | [4] 0.888 | [5] 0.893 | [6] 0.889 | [7] 0.878 | [9] 0.88 | [10] 0.811 | [11] 0.179 | [12] 0.894 | [13] 0.491 | [14] 0.886 | [15] 0.285 | [16] 0.158 | [17] 0.338 | [18] 0.611 | [19] 0.784 | [20] 0.853 | [21] 0.111 | [22] 0.857 | [23] 0.35 | [24] 0.132 | [25] 0.0943 | [26] 0.126 | [27] 0.103 | [28] 0.151 | [29] 0.121 | [30] 0.887 | [31] 0.136 | [33] 0.128 | [34] 0.722 | [35] 0.118 | [36] 0.119 | [37] 0.166 | [38] 0.137 | [39] 0.12 | [40] 0.858 | [41] 0.132 | [42] 0.171 | [43] 0.12 | [44] 0.159 | [45] 0.116 | [46] 0.805 | [47] 0.157 | [48] 0.811 | [49] 0.673 | [50] 0.117 | [51] 0.789 | [52] 0.245 | [53] 0.858 | [54] 0.885 | [55] 0.114 | [56] 0.856 | [57] 0.139 | [58] 0.114 | [59] 0.217 | [60] 0.128 | [61] 0.56 | [62] 0.163 | [63] 0.171 | [64] 0.121 | [65] 0.891 | [66] 0.158 | [67] 0.893 | [70] 0.272 | [71] 0.621

CCNC(=S)N/N=C\c1cc(Cl)cc(Cl)c1O
active: [16] 0.577 | [25] 0.313 | [26] 0.446 | [27] 0.341 | [41] 0.686 | [42] 0.706 | [60] 0.471 | [62] 0.635 | [63] 0.621 | [64] 0.642 | [66] 0.495
inactive: [1] 0.926 | [2] 0.938 | [3] 0.92 | [4] 0.931 | [5] 0.922 | [6] 0.925 | [7] 0.927 | [8] 0.923 | [9] 0.928 | [10] 0.948 | [11] 0.83 | [12] 0.929 | [13] 0.938 | [14] 0.941 | [15] 0.733 | [17] 0.752 | [18] 0.911 | [19] 0.919 | [20] 0.937 | [21] 0.873 | [22] 0.947 | [23] 0.775 | [24] 0.709 | [28] 0.699 | [29] 0.778 | [30] 0.923 | [31] 0.568 | [32] 0.925 | [33] 0.774 | [34] 0.93 | [35] 0.654 | [36] 0.509 | [37] 0.825 | [38] 0.875 | [39] 0.76 | [40] 0.908 | [43] 0.804 | [44] 0.746 | [45] 0.809 | [46] 0.923 | [47] 0.805 | [48] 0.916 | [49] 0.919 | [50] 0.749 | [51] 0.926 | [52] 0.589 | [53] 0.91 | [54] 0.93 | [55] 0.647 | [56] 0.916 | [57] 0.778 | [58] 0.801 | [59] 0.78 | [61] 0.926 | [65] 0.919 | [67] 0.923 | [68] 0.947 | [69] 0.938 | [70] 0.94 | [71] 0.912
